Screening data deposited in PubChem by National Center for Advancing Translational Sciences (NCATS).
This is a sample that favours compounds with a hit; in the whole collection about 6% have one here.
Sfp inh: blocks B. subtilis Sfp PPTase activity | Biochemical Sfp PPTase activity, qHTS | Q9F4F7 | Potency, µM, most hits filed as inhibitors | 310,000 tested, 3.5% active;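 further: the enzyme is Sfp with the accession as filed and its product quenches rhodamine fluorescence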
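Step 1, compound plus 15 nM Sfp-PPTase, 15 min, room temperature. Step 2, add rhodamine-CoA (5 uM) and BHQ-2-YbbR (12.5 uM). Step 3, read 525/598 nm fluorescence at 0 and 30 min.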
VDR inhibitor: blocks the human vitamin D receptor. P11473. 400,000 tested, 0.93% active. VDR-SRC2-3 peptide fluorescence polarization, 2 h. AID 504847. Potency, µM, most hits filed as inhibitors
Target sequence (P11473 whole entry, looked up): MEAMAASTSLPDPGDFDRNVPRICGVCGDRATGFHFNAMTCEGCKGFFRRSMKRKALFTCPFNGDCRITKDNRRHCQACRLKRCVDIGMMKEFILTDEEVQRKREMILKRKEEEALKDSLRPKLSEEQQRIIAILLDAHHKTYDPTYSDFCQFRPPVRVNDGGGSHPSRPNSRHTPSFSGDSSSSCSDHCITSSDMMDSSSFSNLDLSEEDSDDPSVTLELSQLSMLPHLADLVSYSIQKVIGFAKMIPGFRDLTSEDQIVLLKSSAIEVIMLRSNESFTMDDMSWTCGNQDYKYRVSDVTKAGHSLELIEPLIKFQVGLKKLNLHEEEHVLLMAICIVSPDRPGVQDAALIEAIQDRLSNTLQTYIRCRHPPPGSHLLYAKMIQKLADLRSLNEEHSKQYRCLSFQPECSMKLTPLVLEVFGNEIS
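VDR–SRC2-3 interaction, FP format. Cmpds 23 nl via pintool, brief spin, 2 h ambient incubation.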
Tau ThT inhib: tau fibrillization inhibition (ThT binding). P10636. Potency, µM (series often up to 57.4 µM), actives largely listed as inhibitors. recombinant tau K18 P301L, heparin-induced fibrillization, ThT fluorescence. AID 1460. 270,000 tested, 2.1% active; further: nearly all actives have a fitted effect of over 55% in size
Target sequence (P10636 561-689 P618L limits assumed): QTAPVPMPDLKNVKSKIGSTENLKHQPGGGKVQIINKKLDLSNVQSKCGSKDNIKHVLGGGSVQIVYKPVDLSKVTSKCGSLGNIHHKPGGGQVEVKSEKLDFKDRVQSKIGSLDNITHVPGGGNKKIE
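Fibril formation assay: tau K18 P301L at 15 uM with trace Alexa 594 label, heparin inducer 20 uM, pH 7 sodium acetate buffer, 37 C for 6 hr; endpoint ThT signal.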
PLK1 PBD inh: blocks phosphopeptide binding to human PLK1 polo-box domain; AID 720504; P53350; Plk1 PBD binding of FITC phosphopeptide, fluorescence polarization; Potency, µM, actives largely listed as inhibitors; 360,000 tested, 2.8% active; further: series mostly up to about 57 µM; nearly all actives have a fitted effect of over 65% in size
Tau fibril FP: blocks human tau fibril formation measured by polarization; P10636; AID 1468; K18 P301L tau heparin fibrillization, Alexa594 FP, 6 h; Potency, µM (titrated, usually from 57.7 µM), hits mostly inhibitors; 280,000 tested, 0.39% active; further: nearly all actives have a fitted effect of over 55% in size
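K18 P301L tau (15 uM unlabeled/0.24 uM Alexa 594-labeled, final) + compound + heparin 20 uM final; 100 mM NaOAc pH 7; 6 hr 37 C; ThT 30 uM final added, 1 hr RT; FP ex 555/em 632 nm.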
Tau fluor counter: counter-screen for tau fibril formation inhibitors; tau K18 P301L (four-repeat tau fragment) Alexa594 fluorescence, heparin fibrillization; 280,000 tested, 0.93% active; Potency, µM (doses to about 57.7 µM); further: nearly all actives have a fitted effect of over 55% in size
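Human K18 P301L tau (15 uM unlabeled plus 0.24 uM Alexa 594-labeled, final) in 100 mM sodium acetate pH 7 was mixed with compound and 20 uM heparin and incubated 6 hr at 37 C.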
VDR inh confirm: confirmation of human vitamin D receptor inhibitors. VDR-coactivator inhibition assay, qHTS confirmation. AID 602199. Potency, µM, hits mostly inhibitors. 840 tested, 89% active. shares compounds with VDR inhibitor
VDR FP fluor: VDR (human) coactivator binding inhibition, fluorescein polarization; Potency, µM (doses to about 57.1 µM), hits mostly inhibitors; shares compounds with VDR inhibitor; 840 tested, 48% active; VDR-coactivator binding, fluorescein fluorescence polarization; AID 602200
VDR bla: confirmation of human vitamin D receptor inhibitors in reporter cells. shares compounds with VDR inhibitor. AID 602202. Potency, µM (series often up to 46.1 µM), most hits filed as inhibitors. 840 tested, 23% active. VDR beta-lactamase reporter cells, FRET ratio; cells co-treated with VDR agonist LG190178
VDR viability: counter-screen for vitamin D receptor inhibitors: cytotoxicity; cytotoxicity counter-screen, cell viability, qHTS; shares compounds with VDR inhibitor; AID 602204; Potency, µM (doses to about 48.3 µM), actives largely listed as cytotoxic; 840 tested, 18% active; further: nearly all actives have a fitted effect of over 75% in size
Of the large screens only hits and unclear results are named; the others gave an inactive call (follow-up assays come after a bar, where shown); [ ] = another dose, or the depositor's remark. The call rests on the fitted dose curve; in most records, active means well fitted curve in the direction sought with a large enough effect; inconclusive means small, poorly fitted or top-dose-only effect, or another doubt; inactive means no such curve, though single readings can be large; an effect the other way counts as inactive or inconclusive.

CC(C)(C)c1ccc(OCC(=O)Nc2ccc(Cl)cc2C(=O)c2ccccc2)cc1	none (no result: Sfp inh, PLK1 PBD inh)
COc1ccc(-n2c(=S)[nH]c3c(sc(=S)n3-c3ccccc3)c2=O)c(OC)c1	Sfp inh 14.1µM, VDR inhibitor 35.5µM, Tau ThT inhib 31.6µM, PLK1 PBD inh 2.38µM, Tau fibril FP inconclusive | VDR inh confirm 3.36 | VDR FP fluor inconclusive | VDR bla inactive | VDR viability inactive
Cn1c(O)c(N=Nc2ccc(S(=O)(=O)N3CCOCC3)cc2)c(=O)n(C)c1=O	none
Cc1ccc(-n2c(/C=C/c3ccccc3)nc3ccccc3c2=O)cc1Cl	none (no result: Sfp inh, PLK1 PBD inh)
CN1C(=O)C(=Cc2ccc(OCCN(C)c3ccccn3)cc2)C(=O)N(C)C1=O	Tau ThT inhib inconclusive, PLK1 PBD inh inconclusive, Tau fibril FP inconclusive
COc1cc2[nH]c(=S)n(-c3ccccc3)c(=O)c2cc1OC	none
CC[C@]12C=CCN3CC[C@@]4(c5ccc(OC)cc5N(C)[C@H]4[C@@](O)(C(=O)OC)[C@@H]1OC(C)=O)C32 (stereo partly drawn)	none (no result: Tau ThT inhib, PLK1 PBD inh, Tau fibril FP, Tau fluor counter)
CN1C(=O)C(=Cc2ccccc2Oc2ccc(Cl)cc2)C(=O)N(C)C1=O	Sfp inh inconclusive, VDR inhibitor 28.2µM, Tau ThT inhib inconclusive, PLK1 PBD inh 4.74µM | VDR inh confirm 16.8 | VDR FP fluor 17.8µM | VDR bla inactive | VDR viability inactive
CN1CCC(O)(c2cccs2)C(C(=O)c2cccs2)C1 (stereo not drawn)	VDR inhibitor inconclusive, PLK1 PBD inh 27µM (no result: Tau ThT inhib, Tau fibril FP, Tau fluor counter) | VDR inh confirm 20 | VDR FP fluor 25µM | VDR bla inconclusive | VDR viability inconclusive
O=c1c2ccccc2nc(/C=C\c2ccccc2[N+](=O)[O-])n1-c1ccccc1O	none
CCCCn1c(O)c(C(=O)/C=C/c2ccc3c(c2)OCO3)c(=O)[nH]c1=O	VDR inhibitor inconclusive (no result: Tau ThT inhib) | VDR inh confirm 11 | VDR FP fluor inconclusive | VDR bla inconclusive | VDR viability inactive
CC(C)NC(=O)N1CCC2(CC1)CCN(C(=O)Oc1ccccc1)CC2	none (no result: Tau ThT inhib, PLK1 PBD inh, Tau fibril FP, Tau fluor counter)
CN1C(=O)/C(=C/c2ccc(Cl)s2)C(=O)NC1=S	Sfp inh 13µM, VDR inhibitor 20µM, PLK1 PBD inh 1.5µM (no result: Tau ThT inhib, Tau fibril FP, Tau fluor counter) | VDR inh confirm 6.7 | VDR FP fluor inconclusive | VDR bla inconclusive | VDR viability inactive
N#Cc1ccc(CN2CC[C@@]3(CCCN(C(=O)Oc4ccccc4)C3)C2)cc1	VDR inhibitor inconclusive (no result: Tau ThT inhib, PLK1 PBD inh, Tau fibril FP, Tau fluor counter)
C/C(=C\c1ccc(N(C)C)cc1)[N+](=O)[O-]	VDR inhibitor 20µM, Tau ThT inhib 13µM, PLK1 PBD inh inconclusive, Tau fluor counter 14µM[quencher] | VDR inh confirm 6.7 | VDR FP fluor inconclusive | VDR bla inactive | VDR viability inconclusive
O=[N+]([O-])/C=C/c1cn(Cc2ccc(Cl)cc2)c2ccccc12	VDR inhibitor 25.1µM, Tau ThT inhib inconclusive | VDR inh confirm 10.6 | VDR FP fluor inconclusive | VDR bla inconclusive | VDR viability inconclusive
CC12CCCCC1(O)[N+](=O)C1=C(CCCC1)N2[O-] (stereo not drawn)	Sfp inh inconclusive
CC(C)CCOP(=O)(c1ccc(N(C)C)cc1)C(O)c1ccc(Cl)cc1Cl (stereo not drawn)	Sfp inh inconclusive (no result: Tau ThT inhib, Tau fibril FP, Tau fluor counter)
COc1cccc(C2CC3C(=O)C=CC2N3Cc2ccccc2)c1 (stereo not drawn)	VDR inhibitor inconclusive, Tau ThT inhib inconclusive | VDR inh confirm 17.8 | VDR FP fluor inconclusive | VDR bla 20.6µM | VDR viability inactive
CN(C)c1ccc(/C=C/[N+](=O)[O-])cc1	VDR inhibitor inconclusive, Tau ThT inhib 10µM, Tau fluor counter inconclusive | VDR inh confirm inconclusive | VDR FP fluor inactive | VDR bla inactive | VDR viability inactive
O=S(=O)(/C(=C\c1ccc(C(F)(F)F)cc1)c1nc2ccccc2[nH]1)c1ccccc1	VDR inhibitor 14.1µM (no result: Sfp inh, Tau ThT inhib, Tau fibril FP, Tau fluor counter) | VDR inh confirm 2.67 | VDR FP fluor inconclusive | VDR bla 5.17µM | VDR viability inconclusive
C=CCn1cc(C=C2C(=O)NC(=O)NC2=O)c2ccccc21	none (no result: Tau ThT inhib, Tau fibril FP, Tau fluor counter)
O=C1NC(=O)C(=Cc2ccc(-c3ccc(S(=O)(=O)N4CCOCC4)cc3)o2)C(=O)N1	Sfp inh 8.91µM, VDR inhibitor 22.4µM, PLK1 PBD inh 2.67µM (no result: Tau ThT inhib, Tau fibril FP, Tau fluor counter) | VDR inh confirm 18.9 | VDR FP fluor inconclusive | VDR bla inactive | VDR viability inactive
Cc1ccccc1N1C(=O)NC(=O)/C(=C\c2cnn(-c3ccccc3)c2)C1=O	Sfp inh 25.1µM, VDR inhibitor 50.1µM, PLK1 PBD inh 4.74µM | VDR inh confirm 10.6 | VDR FP fluor inconclusive | VDR bla inactive | VDR viability inactive
